Compounds with a hit are over-represented: about 12% of the library has one in this group of screens.
AmpC inh detg – blocks E. coli AmpC beta-lactamase in detergent assay; P00811; 0.041% of 370,000 active; AmpC hydrolysis of nitrocefin, absorbance 480 nm, 0.01% Triton; Potency, µM (titrated, usually from 114 µM), without a hit: at the highest dose activity change, negative = inhibition, most hits filed as inhibitors;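 further: 0% = no-compound wells and -100% = no-enzyme wells; nearly all actives have a fitted effect of over 25% in size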
Target sequence (P00811 whole entry, looked up): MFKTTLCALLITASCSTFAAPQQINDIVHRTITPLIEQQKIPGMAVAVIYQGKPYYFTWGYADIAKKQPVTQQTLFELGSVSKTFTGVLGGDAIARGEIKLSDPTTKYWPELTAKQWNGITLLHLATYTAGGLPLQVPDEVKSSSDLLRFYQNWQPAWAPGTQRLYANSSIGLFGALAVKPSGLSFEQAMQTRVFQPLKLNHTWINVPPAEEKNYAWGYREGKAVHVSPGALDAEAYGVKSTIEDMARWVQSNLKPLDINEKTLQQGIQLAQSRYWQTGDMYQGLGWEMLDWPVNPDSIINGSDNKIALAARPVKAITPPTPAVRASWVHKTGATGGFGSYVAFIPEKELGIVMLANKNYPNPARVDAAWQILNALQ
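AmpC (5.3 nM in the dispensed reagent) in 20 mM phosphate pH 7.0 with 0.01% (detergent screen) or 0.0001% Triton X-100 was preincubated with compounds for 15 min at room temperature. Nitrocefin was then added from an 800 uM solution, and hydrolysis was followed at 480 nm.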
Sm TGR block – S. mansoni TGR enzyme inhibition; Q962Y6; purified TGR, DTNB reduction, TNB absorbance 405 nm; Potency, µM (top dose mostly 114 µM), inactives show at the highest dose activity change, negative = inhibition, most hits filed as inhibitors; 3% of 360,000 active; further: on the % scale 0 is the no-effect control and ±100 the full control effect; nearly all actives have a fitted effect of over 60% in size
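Kinetic colorimetric format: TGR-catalysed, NADPH-driven DTNB reduction monitored via TNB absorbance. Enzyme dispensed at 20 nM; compound exposure 15 min at room temperature before reaction start.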
Pf growth 96h – P. falciparum growth inhibition at 96 hours. P. falciparum luciferase reporter growth, 96 h. Potency, µM (titrated, usually from 28.7 µM), inactives show at the highest dose activity change, negative = inhibition, most hits filed as inhibitors. 6.9% of 320,000 active; further: on the % scale 0 is the no-effect control and ±100 the full control effect
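Readout is luminescence from an integrated firefly luciferase in P. falciparum. Red cells, 2% hematocrit and 0.05% parasitemia final, were cultured with compound through two parasite generations (96 hours) at 37 C, 5% CO2.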
Pf growth 48h – P. falciparum growth inhibition at 48 hours (one generation); P. falciparum luciferase growth in erythrocytes, 48 h; 5.9% of 310,000 active; Potency, µM (series often up to 28.7 µM), without a hit: at the highest dose activity change, negative = inhibition, usual class: inhibitors; AID 504832; further: on the % scale 0 is the no-effect control and ±100 the full control effect
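Read-out is firefly luciferase luminescence from an integrated reporter in P. falciparum, so falling signal marks reduced parasite growth. Infected erythrocytes were at 2% hematocrit and 0.1% parasitemia (final) in Albumax-supplemented RPMI 1640.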
AmpC no deterg – AmpC beta-lactamase inhibition without detergent; P00811; AmpC nitrocefin hydrolysis, absorbance 480 nm, 0.0001% Triton; Potency, µM (titrated, usually from 57.1 µM), without a hit: top-dose activity change, negative = inhibition, most hits filed as inhibitors; 0.52% of 330,000 active;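 further: plate controls were no compound for no effect and no enzyme for full effect; nearly all actives have a fitted effect of over 20% in size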
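20 mM phosphate pH 7.0 + 0.01% (detergent screen) or 0.0001% Triton X-100; 5.3 nM AmpC reagent; cpd preinc 15 min RT; nitrocefin (800 uM stock) to start; A480 q20 s × 4 min; Activity was normalised to no-enzyme and no-compound control wells.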
SARS PLpro yeast – SARS-CoV PLP inhibition in yeast; S. cerevisiae expressing SARS-CoV PLpro, growth rescue; Potency, µM (series often up to 32.9 µM), for the others: at the top dose activity, positive = growth rescue, most hits filed as activators; 0.19% of 330,000 active; calls by dose curve; further: 0% is about no effect; nearly all actives have a fitted effect of over 55% in size
The depositor's hits bear a star; ? = inconclusive; / = not tested or not shown; [ ] = dose if it differs, or a comment. Unless noted, the call rests on the fitted dose curve; in most records, active means well fitted curve in the direction sought with a large enough effect; inconclusive means small, poorly fitted or top-dose-only effect, or another doubt; inactive means no such curve, though single readings can be large; an effect the other way counts as inactive or inconclusive. Potency means the concentration at half of the fitted maximal effect.

SMILES | AmpC inh detg | Sm TGR block | Pf growth 96h | Pf growth 48h | AmpC no deterg | SARS PLpro yeast
S=C(NCc1ccccc1)Nc1ccc2cn[nH]c2c1 | -10.6% | 39.8µM* | -10.8% | 10.1% | -24.2% | -1.3%
CN(Cc1ccccc1)C1=CC(=[N+]2CCCC2)CC(C)(C)C1 | 0.2% | 4.8% | 0.586µM* | 0.928µM* | 10.0% | 0.1%
COc1ccc(C(=O)N/N=C(\C)c2ccc3c(c2)C2C=CCC2C(c2ccccc2)N3)cc1 (stereo not drawn) | -9.3% | 10µM* | 46.7% | 1.04µM* | -4.0% | 4.9%
CN(c1ccc(C(=O)Nc2cccc(O)c2)cc1)S(=O)(=O)c1ccccc1 | -13.4% | 4.9% | -23.3% | -5.0% | -5.8% | -0.6%
COc1ccc(-c2[nH]ncc2C(=O)NCc2cccc(Cl)c2)cc1 | 21.2% | -0.9% | / | / | / | /
CCN(C(=O)c1cc2cccc(OC)c2oc1=O)C1CCCCC1 | 3.0% | -14.0% | 1.47µM* | ? | -6.2% | 19.5%
NC(N)=N/N=C/c1ccc(Br)cc1 | 9.2% | 6.0% | 12.5% | 11.7µM* | -38.5% | 0.7%
Cc1ccc(-n2ncc(C(=O)NCCCN3CCc4ccccc4C3)c2C2CCN(C(=O)OC(C)(C)C)CC2)c(C)c1 | -5.1% | -1.7% | / | / | / | /
CCOc1ccc(-n2c(SCC(=O)N3CCc4ccccc43)nc3c([nH]c4ccccc43)c2=O)cc1 | 2.7% | 7.9% | / | / | / | /
Cc1ccc(NC(=O)COC(=O)Cc2cccs2)cc1S(=O)(=O)N1CCOCC1 | -10.5% | ? | -16.0% | -16.0% | -14.3% | 0.3%
CCCn1c2ccccc2c2cnn(CC(=O)Nc3ccc(C)cc3Br)c(=O)c21 | 16.1% | 2.0% | / | / | / | /
Cc1nn(-c2ccccc2)c2c1C(c1ccc([N+](=O)[O-])cc1)C(C#N)=C(N)O2 (stereo not drawn) | -3.5% | -24.9% | 4.7% | 59.2% | -48.5% | -0.7%
COc1cc(Nc2ncc3c(n2)CCN(Cc2cc(F)cc(F)c2)C3)cc(OC)c1 | 0.8% | -7.1% | / | / | / | /
CCOC(=O)CSc1nnc(NCC(=O)OC(C)C)c(=O)[nH]1 | -8.2% | 12.6µM* | ? | -0.9% | -21.1% | -0.8%
CN(C)S(=O)(=O)c1ccc(N2CCCC2)c(C(=O)Nc2nc(-c3ccc(F)cc3)cs2)c1 | -10.4% | -15.2% | ? | 9.28µM* | 42.8% | 12.2%
CCc1ccc(-c2cn3c(n2)sc2cc(C(=O)NCC(C)c4ccccc4)ccc23)cc1 (stereo not drawn) | 0.6% | -2.8% | / | / | / | /
Cc1ccc(NC(=O)c2ccccc2SCC(=O)N2CCCC2)cc1S(=O)(=O)N(C)C | -0.1% | -14.3% | 6.57µM* | ? | 37.5% | -8.1%
COc1cc(CN2CC(=O)N(c3ccccc3Cl)C2=S)cc(OC)c1OC | -8.2% | -1.7% | -4.2% | 5.86µM* | 43.2% | 0.4%
COc1ccc(N2C(=O)C3C(C2=O)C(C(=O)c2ccc(Cl)cc2)N2CCCC32)cc1 (stereo not drawn) | 6.2% | 25.1µM* | ? | ? | -23.2% | 1.1%
COc1cccc(S(=O)(=O)NCc2ccc(C(=O)Nc3ccc(Cl)cc3)cc2)c1 | -0.1% | 1.9% | 0.5% | -9.0% | -28.9% | 13.2%
c1ccc(Nc2nc(Nc3ccccc3)nc(N3CCNCC3)n2)cc1 | ? | 4.9% | 9.28µM* | ? | 27.1% | 3.4%
COc1ccccc1CNC(=O)C(=O)NCC(c1ccc2c(c1)OCO2)N1CCOCC1 (stereo not drawn) | 3.4% | 11.7% | / | / | / | /
COc1cccc(C(=O)Nc2ccccc2C(=O)OCc2cc(=O)n3nc(C4CC4)sc3n2)c1 | -8.3% | 5.1% | / | / | / | /
CCN(CC)C(=O)c1ccc(/C=C/c2c[nH]c3ccccc23)[n+](C)c1 | ? | -6.4% | 0.37µM* | 0.738µM* | -22.4% | 1.7%
COc1ccccc1NC(=O)C1=C(C)NC(SCC(=O)c2ccc(C)cc2)=C(C#N)C1c1ccco1 (stereo not drawn) | 1.3% | ? | 2.8%[5.75 µM] | / | -55.2% | -2.7%
SMILES | AmpC inh detg | Sm TGR block | Pf growth 96h | Pf growth 48h | AmpC no deterg | SARS PLpro yeast
COc1ccc(S(=O)(=O)NC2CC2)cc1Cl | ? | -5.9% | 2.33µM* | -23.0% | -4.3% | ?
Cc1cccc(NS(=O)(=O)c2cc(C(=O)N3CCN(C)CC3)ccc2C)c1 | -3.9% | 9.4% | 9.28µM* | / | 4.1% | 8.6%
CCc1ccc(CN(Cc2cn[nH]c2-c2ccc(OC)cc2)C(=O)Nc2cc(Cl)ccc2OC)cc1 | 6.5% | -0.7% | / | / | / | /
Cc1cc2ccccc2n1CCNC(=O)c1ccccc1 | -2.3% | -21.4% | 11.4% | 28.8% | -7.9% | 0.7%
O=C(O)c1ccc2c(c1)C(=O)N(c1ccccc1-c1ccccc1)C2=O | -2.5% | 3.6% | -12.3% | 11.8% | -11.1% | 0.5%
Cc1c(Cl)cccc1N1C(N)=C(C#N)C(c2cc(CN3CCOCC3)cs2)C2=C1CCCC2=O (stereo not drawn) | -0.5% | 0.2% | / | / | / | /
COc1ccc(NS(=O)(=O)c2cccc(C(=O)NCc3ccccc3CN3CCCC3)c2)cc1 | 0.0% | -2.5% | 13.1µM* | 13.1µM* | 22.9% | 0.3%
S=C(Nc1ccccc1)Nc1nc2ccccc2n1CCOc1ccc(Cl)cc1 | -11.1% | -1.2% | 11.7µM* | 7.38µM* | -41.9% | 24.9%
COc1ccc2[nH]c3c4c(ccc3c2c1)C(=O)C=CC4=O | 2.6% | 0.708µM* | ? | ? | -34.5% | -5.3%
Cn1c(=O)c2[nH]c(Nc3ccccc3)nc2n(C)c1=O | ? | -14.9% | ? | -4.6% | -25.9% | -9.9%
CC(=O)Nc1ccc(OC(=O)c2ccccc2OC(C)=O)cc1 | / | / | ? | -0.6% | / | /
Cc1ccc2c(c1)c1c(n2CCc2ccc(C)nc2)CCN(C)C1 | -3.1% | 4.7% | 2.08µM* | 14.7µM* | 8.9% | -0.1%
COC(=O)c1cccc(C23CC4(C2)[C@H](CN(C)[C@@H]4c2ccccc2)C3c2ccccc2)c1 (stereo partly drawn) | -14.0% | ? | ? | 11.7µM* | 61.2% | 3.8%
O=C(CSc1nc2ccccc2c(=O)n1Cc1ccco1)N1CCCCCC1 | -1.1% | -1.9% | 30.6% | 5.22µM* | 27.3% | -2.2%
O=C(c1ccco1)N1CCN(Cc2nc3ccccc3[nH]2)CC1 | / | / | / | / | -12.6% | -4.2%
COc1ccc(OC)c(NC(=O)C2CCCN(S(=O)(=O)c3ccc4[nH]c(=O)ccc4c3)C2)c1 (stereo not drawn) | 14.7% | -0.4% | / | / | / | /
O=C(O)CCn1cc(C=C2C(=O)NC(=S)NC2=O)c(-c2ccccc2)n1 | -6.6% | 79.4µM* | -17.5% | 4.6% | 2.3% | 0.7%
NS(=O)(=O)c1cccc(C(=O)NC2CCSc3ccccc32)c1 (stereo not drawn) | 9.5% | 2.0% | 8.0% | -23.1% | -34.5% | -0.8%
CCO[C@@H]1OC(C(=O)NCc2ccccc2)=C[C@H](C2CCCCC2)[C@H]1CCCO | 3.4% | 7.8% | 9.28µM* | ? | 125.3% | -1.5%
C=CCOC(=O)C1=C[C@@H](c2ccc(Br)cc2)C[C@@H](OCc2ccc(CO)cc2)O1 | 0.0% | ? | 15.3% | ? | -1.2% | -2.6%

Compound activity deposited in PubChem by National Center for Advancing Translational Sciences (NCATS).
